Bioassay records as filed in PubChem BioAssay.
In the library only some 0.91% were active in any assay of this set; here they are far more common.
BLM inh – inhibitors of human Bloom syndrome helicase BLM | P54132 | recombinant BLM DNA unwinding, fluorescence dequenching | Potency, µM (titrated, usually from 56.1 µM), for inactives: at the top dose activity change, negative = inhibition, most hits filed as inhibitors | 350,000 compounds, 0.2% hits | AID 2528;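 note: plate controls were vehicle for no effect and no enzyme for full effect; nearly all actives have a fitted effect of over 35% in size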
TRb SRC2 PPI – disrupts binding of human TR beta to SRC2. P10828. TRbeta-SRC2 peptide binding, fluorescence polarization; receptor liganded with 1 µM T3. Potency, µM (highest dose often 106 µM), inactives show at the top dose activity change, negative = inhibition, most hits filed as inhibitors. 280,000 compounds, 0.065% hits. AID 1469;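 note: plate controls were bound peptide for no effect and peptide without receptor for full effect; nearly all actives have a fitted effect of over 50% in size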
Target sequence (P10828 whole entry, looked up): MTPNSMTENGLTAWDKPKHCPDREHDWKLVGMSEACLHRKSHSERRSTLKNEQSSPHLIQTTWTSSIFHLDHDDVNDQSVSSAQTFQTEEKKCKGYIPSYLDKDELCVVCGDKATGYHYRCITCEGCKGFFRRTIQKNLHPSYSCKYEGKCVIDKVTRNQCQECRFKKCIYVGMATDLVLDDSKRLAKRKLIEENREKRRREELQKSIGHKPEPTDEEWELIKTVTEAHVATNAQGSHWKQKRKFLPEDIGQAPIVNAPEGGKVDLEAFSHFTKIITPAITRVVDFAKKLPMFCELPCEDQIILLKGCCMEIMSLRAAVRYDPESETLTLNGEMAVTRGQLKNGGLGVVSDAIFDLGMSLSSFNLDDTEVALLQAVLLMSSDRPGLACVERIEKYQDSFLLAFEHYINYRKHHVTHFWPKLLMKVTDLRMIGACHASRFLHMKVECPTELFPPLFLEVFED
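Compounds were added to 0.6 uM TRb ligand-binding domain and 20 nM Texas Red-labeled SRC2 peptide in Tris buffer containing 1 uM T3, incubated 5 hr at ambient temperature, then read by fluorescence polarization.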
WRN helicase inh – blocks human WRN helicase | 360,000 compounds, 0.46% hits | Q14191 | WRN helicase unwinding, fluorescent forked duplex, kinetic | Potency, µM (highest dose often 114 µM), without a hit: top-dose activity change, negative = inhibition, hits mostly inhibitors; note: nearly all actives have a fitted effect of over 55% in size
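WRN at 20 nM final was preincubated with compound for 15 min at room temperature; reaction started with 100 nM forked duplex oligonucleotide carrying fluorophore and quencher plus 2 mM ATP (final). Unwinding followed kinetically by red fluorescence (ex 525/em 598 nm).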
TexasRed fluor – Texas Red fluorescence interference in TRb-SRC2 counter-screen | TRb/SRC2 Texas Red total fluorescence interference | Potency, µM (series often up to 106 µM), for inactives: at the top dose fluorescence change, negative = quenching | 280,000 compounds, 0.29% hits; active = well fitted curve in either direction with a large enough effect; inconclusive = small, poorly fitted or top-dose-only effect
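Human TRb ligand-binding domain at 0.6 uM with 20 nM Texas Red SRC2 peptide in Tris buffer containing 1 uM T3 and 5% DMSO, incubated with compound 5 h at ambient temperature. Total fluorescence (555/632 nm) calculated as parallel + 2 × perpendicular.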
APE1 inh – blocks human APE1 abasic DNA cleavage | P27695 | recombinant APE1, TAMRA/BHQ-2 abasic DNA cleavage fluorescence | Potency, µM (doses to about 65.8 µM), without a hit: at the top dose activity change, negative = inhibition, usual class: inhibitors | 350,000 compounds, 0.35% hits;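 note: plate controls were vehicle for no effect and reference inhibitor for full effect; nearly all actives have a fitted effect of over 55% in size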
Target sequence (P27695 whole entry, looked up): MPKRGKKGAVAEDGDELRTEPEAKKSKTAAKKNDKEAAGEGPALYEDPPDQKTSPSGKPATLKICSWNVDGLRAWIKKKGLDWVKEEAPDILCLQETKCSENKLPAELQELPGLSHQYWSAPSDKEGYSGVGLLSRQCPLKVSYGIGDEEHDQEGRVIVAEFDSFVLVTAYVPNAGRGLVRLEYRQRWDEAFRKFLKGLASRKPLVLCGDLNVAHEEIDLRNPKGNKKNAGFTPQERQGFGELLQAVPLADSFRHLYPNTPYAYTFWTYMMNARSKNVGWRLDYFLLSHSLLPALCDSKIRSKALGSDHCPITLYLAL
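Enzyme (0.75 nM final) and test compound are incubated 15 min at room temperature before adding 50 nM quenched THF abasic-site duplex. Cleavage dequenches TAMRA, followed at 525/598 nm over three reads one minute apart.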
RECQ1 inh-1 – blocks DNA unwinding by human RECQ1 | P46063 | RECQ1 DNA unwinding, red fluorescence kinetic read | Potency, µM (highest dose often 57.3 µM), for the others: top-dose activity, negative = inhibition, usual class: inhibitors | 240,000 compounds, 0.54% hits | AID 2549;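 note: plate controls were vehicle for no effect and no enzyme for full effect; nearly all actives have a fitted effect of over 30% in size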
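50 nM RECQ1T1 preincubated 15 min with compound in Tris pH 8.0 buffer with MgCl2, DTT, Tween-20 and 2.5 ug/ml poly(dI-dC); started with 200 nM TAMRA/BHQ-2 forked duplex and 2 mM ATP. Unwinding read as fluorescence (525/598 nm), two reads 2 h apart.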
RECQ1 inh conf – confirmation of human RECQ1 helicase inhibitors; shares compounds with RECQ1 inh-1; RECQ1 helicase DNA unwinding, fluorescence; Potency, µM (top dose mostly 229 µM), without a hit: at the highest dose activity change, negative = inhibition, most hits filed as inhibitors; 610 compounds, 28% hits; note: nearly all actives have a fitted effect of over 45% in size
RECQ1 ADP FP – displaces ADP in a fluorescence polarization counter-screen for RECQ1 hits; 530 compounds, 27% hits; Potency, µM (series often up to 228 µM), for inactives: at the highest dose activity change, negative = inhibition, hits mostly inhibitors; shares compounds with RECQ1 inh-1; ADP fluorescence polarization displacement counterscreen; note: nearly all actives have a fitted effect of over 45% in size
RECQ1 inh-2 – RECQ1 helicase inhibition confirmed, round 2; shares compounds with RECQ1 inh-1; recombinant RECQ1 DNA unwinding, red fluorescence; Potency, µM (highest dose often 119 µM), without a hit: at the top dose activity, negative = inhibition, usual class: inhibitors; 1,100 compounds, 15% hits; note: nearly all actives have a fitted effect of over 50% in size
* marks the source's active call; other numbers are inactive results; i = inactive; ? = inconclusive; . = no result shown; ! = not confirmed by another sample; [ ] = remark or other dose. Unless noted, calls come from the whole dose curve; as a rule, active = well fitted curve in the direction sought with a large enough effect; inconclusive = small, poorly fitted or top-dose-only effect, or another doubt; inactive = no such curve, though single readings can be large; an effect the other way counts as inactive or inconclusive. Unless noted, % is set by controls: 0 for no effect and ±100 for the full control effect; potency is the fitted concentration of half-maximal effect.

SMILES | BLM inh | TRb SRC2 PPI | WRN helicase inh | TexasRed fluor | APE1 inh | RECQ1 inh-1 | RECQ1 inh-2 | others
O=C(O)CN(CCCN(CC(=O)O)CC(=O)O)CC(=O)O | . | 1%[201 µM] | . | -1%[201 µM] | . | . | .
Cc1cc(C(=O)COC(=O)/C=C/c2cccc(Br)c2)c(C)n1C | . | . | 10% | . | -8% | . | .
Cc1ccc(Nc2nnc(SCC(=O)NC(Cc3c[nH]c4ccccc34)C(=O)O)s2)cc1 (stereo unspecified) | -2% | -7% | -23% | -1% | -4% | i | . | RECQ1 inh conf=-3%;RECQ1 ADP FP=13%
CCCCn1c(NC(=O)c2ccco2)c(S(=O)(=O)c2ccc(C)cc2)c2nc3ccccc3nc21 | -23% | -29% | ? | -9% | ? | ? | -28%
Clc1ccccc1N1CCN(c2ncnc3nc[nH]c23)CC1 | -1% | 1% | 3% | 2% | -1% | 28µM* | ?
CN(C)C1C(=O)C(C(N)=O)=C(O)[C@@]2(O)C(=O)C3=C(O)c4c(O)ccc(Cl)c4[C@@H](O)C3C[C@@H]12 (stereo partly specified) | . | 4% | . | 0% | -12% | -8% | .
C=CC(C)(CCC=C(C)C)OC(C)=O (stereo unspecified) | . | -3%[201 µM] | . | -4%[201 µM] | . | . | .
COc1ccc2c(c1)O[C@@H]1c3ccc(OC)cc3OCC21 (stereo partly specified) | 3% | 0% | . | 0% | -1% | -3% | .
Cc1ccccc1CSc1nnc(NC(=O)Cc2cccs2)s1 | -21% | 13% | -31% | -4% | ? | 40µM* | -29%
CCOC(=O)c1c(NC(=O)/C=C/C(=O)O)sc(C)c1-c1ccc(C(C)(C)C)cc1 | -12% | ? | -34% | -6% | 8% | ? | 50µM*
O=C(NCc1ccco1)c1ccc(S(=O)(=O)N2CCOCC2)cc1 | -27% | -4% | -10%[57.1 µM] | -14% | 32µM* | ? | -20%
CC(C)CC1=C/C(=C/c2ccc(-c3ccccc3)o2)C(=O)O1 | -25% | 4% | 50µM* | -2% | ? | 25µM* | . | RECQ1 inh conf=?
CCc1nc2ccccc2c(=O)n1NC(=O)c1c(O)c2cccc3c2n(c1=O)CCC3 | -3% | 4% | 0% | 0% | 5% | 5% | .
Nc1ccc(N2CCCCCC2)cc1 | -12% | 45µM* | . | 25% | ? | 14µM* | . | RECQ1 inh conf=-3%[114 µM]
CCN(CC)c1cccc(OC2=NS(=O)(=O)c3ccccc32)c1 | -4% | 40µM* | -17% | 45µM*[fluorescent] | 15% | ? | -22%
CC(C)C[C@H](NC(=O)c1nc[nH]c1C(=O)NCCCCCNC(=O)OC(C)(C)C)C(=O)OCc1ccccc1 | -16% | 1% | -8% | -4% | ? | ? | -20%
CCCCn1c(SCC(=O)c2ccc(O)c(O)c2)nc2ccsc2c1=O | -24% | -2% | ? | 5% | -9% | 22µM* | 8.9µM*
COc1ccc(CNCC(O)(c2ccc(Cl)cc2)c2ccc(Cl)cc2)cc1OC | -14% | 3% | -15% | 3% | -2% | 14µM* | . | RECQ1 inh conf=?;RECQ1 ADP FP=22µM*
Cc1c(NC(=O)C(C)OC(=O)CC2Sc3ccccc3NC2=O)c(=O)n(-c2ccccc2)n1C (stereo unspecified) | -10% | 1% | 3% | -5% | 17% | -8% | . | RECQ1 inh conf=-2%;RECQ1 ADP FP=-12%
CCc1ccc(CNC(=O)CCCN2C(=O)CCn3nc(-c4cccn4C)cc32)cc1 | 0% | 0% | . | -7% | . | . | .
O=C(c1ccccc1NS(=O)(=O)c1ccccc1[N+](=O)[O-])N1CCCC1 | 1% | . | -27% | . | 14% | . | .
CSc1ccc(Cl)cc1 | . | 9%[201 µM] | . | -6%[201 µM] | . | . | .
CCn1c(C)c(C)c2cc(C(=O)Nc3cccc(Cl)c3)ccc21 | -12% | -3% | -7% | 1% | 7% | 7.9µM* | -16% | RECQ1 inh conf=-14%[114 µM];RECQ1 ADP FP=10%[91.9 µM]
CCOc1ccccc1N(CC(=O)Nc1ccccc1C(=O)N1CCOCC1)S(C)(=O)=O | -1% | . | -32% | . | -6% | . | .
Cc1ccc2c(c1)C1CC(C)(O2)N(c2cccc(C(=O)NCc3ccccn3)c2)C(=O)N1 (stereo unspecified) | 3% | . | 1% | . | 0% | . | .
SMILES | BLM inh | TRb SRC2 PPI | WRN helicase inh | TexasRed fluor | APE1 inh | RECQ1 inh-1 | RECQ1 inh-2 | others
COc1ccc(CC(=O)Nc2ccc(C(=O)Nc3ccccc3C(=O)O)cc2)cc1OC | -9% | -4% | -31% | 6% | 1% | -1% | . | RECQ1 inh conf=15%;RECQ1 ADP FP=-12%
COc1ccc(CCn2c(=O)[nH]c3cc(C(=O)N4CCN(c5ccccc5)CC4)ccc3c2=O)cc1OC | -2% | -1% | 7% | -2% | 0% | -1% | .
CO/N=C(\C(=O)N[C@@H]1C(=O)N2C(C(=O)O)=C(COC(C)=O)CS[C@H]12)c1csc(N)n1 | -12% | 0% | . | 4% | 9% | -6% | .
COc1ccc(-c2nc(SCC(=O)Nc3ccccc3)c(-c3ccc(F)cc3)[nH]2)cc1OC | -6% | 2% | . | -1% | . | . | .
Cc1nn(Cc2c(Cl)cccc2Cl)c(C)c1C(=O)NCc1ccc(C)n1C | -5% | -10% | -14% | 1% | -4% | ? | -9%
CCCCN(C)C(=O)c1nc2ccccn2c1CN1CCN(C(=O)c2cccs2)CC1 | -1% | 0% | 2% | -3% | 6% | 1% | .
Cc1nc(-c2ccc(Cl)cc2)sc1CCNC(=O)C(=O)Nc1ccc(F)cc1F | 3% | -2% | . | 4% | . | . | .
Cc1cc2cc(CNC(=O)c3ccc(S(=O)(=O)N4CCCC4)cc3)ccc2n1C | -12% | 35µM* | -9% | 45µM*[fluorescent] | -5% | ? | -6%
Nc1nc(=S)c2ncn([C@@H]3O[C@H](CO)[C@@H](O)[C@H]3O)c2[nH]1 | . | . | 7% | . | 19% | . | .
CCCCC(CC)COC(C)=O (stereo unspecified) | . | 6%[201 µM] | . | -2%[201 µM] | . | . | .
CCOc1ccc(Oc2nc(NC)nc(N3CCOCC3)n2)nn1 | 0% | 10% | . | 0% | . | . | .
CCN(CC)C(=O)[C@H]1C[C@H](CC(=O)NCCC2=CCCCC2)C(=O)N2CCc3c([nH]c4ccc(Cl)cc34)[C@]12C | . | . | -11% | . | -34% | . | .
O=C(Nc1nc(-c2ccccc2)cs1)Nc1ccc(F)cc1F | -12% | -2% | 0% | 1% | -1% | ? | -11%
